Measurements published in the supplement of paper PMC11732987, “Enantioselective OTUD7B fragment discovery through chemoproteomics screening and high-throughput optimisation” (Communications Chemistry, 2025).

Columns and labels:
Test in all cases: log2 ratio of Biotin-Ahx-Ub-VS probe labelling (fragment/DMSO); higher = less target engagement (more negative = stronger competition), active = hit call of the paper (q ≤ 0.05, log2 ratio ≤ -1)
Details in all cases: compound concentration: 200 uM; treatment time: 3 h
[1] = target: USP9X (UniProt Q93008)
Summary of the method: (§1)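 HEK293T lysate in Tris/CHAPS/IGEPAL buffer with protease inhibitors (495 µg per sample) was given fragment at 200 µM or vehicle for 3 h, in triplicate. It then received Biotin-Ahx-Ub-VS at 0.5 µM final for 1 h. Labelled DUBs were NeutrAvidin-enriched, digested with LysC and trypsin, and run by diaPASEF LC-MS/MS. Values are average log2 fragment/vehicle ratios by unpaired t-test on global-median-normalised Spectronaut quantities of proteins with ≥2 unique peptides.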

[2] = target: UniProt O00487
UniProt O00487, sequence (O00487 whole entry): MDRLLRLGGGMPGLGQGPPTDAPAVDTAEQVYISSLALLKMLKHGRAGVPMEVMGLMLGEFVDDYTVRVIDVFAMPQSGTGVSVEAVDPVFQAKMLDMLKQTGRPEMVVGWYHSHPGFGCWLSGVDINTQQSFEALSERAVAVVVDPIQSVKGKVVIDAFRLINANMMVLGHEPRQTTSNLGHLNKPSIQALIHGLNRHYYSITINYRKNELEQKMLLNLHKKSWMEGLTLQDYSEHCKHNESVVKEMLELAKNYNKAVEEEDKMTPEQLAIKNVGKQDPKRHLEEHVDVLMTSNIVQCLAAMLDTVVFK
Summary of the method: as §1

[3] = target: UniProt O00507
UniProt O00507, sequence (O00507 whole entry): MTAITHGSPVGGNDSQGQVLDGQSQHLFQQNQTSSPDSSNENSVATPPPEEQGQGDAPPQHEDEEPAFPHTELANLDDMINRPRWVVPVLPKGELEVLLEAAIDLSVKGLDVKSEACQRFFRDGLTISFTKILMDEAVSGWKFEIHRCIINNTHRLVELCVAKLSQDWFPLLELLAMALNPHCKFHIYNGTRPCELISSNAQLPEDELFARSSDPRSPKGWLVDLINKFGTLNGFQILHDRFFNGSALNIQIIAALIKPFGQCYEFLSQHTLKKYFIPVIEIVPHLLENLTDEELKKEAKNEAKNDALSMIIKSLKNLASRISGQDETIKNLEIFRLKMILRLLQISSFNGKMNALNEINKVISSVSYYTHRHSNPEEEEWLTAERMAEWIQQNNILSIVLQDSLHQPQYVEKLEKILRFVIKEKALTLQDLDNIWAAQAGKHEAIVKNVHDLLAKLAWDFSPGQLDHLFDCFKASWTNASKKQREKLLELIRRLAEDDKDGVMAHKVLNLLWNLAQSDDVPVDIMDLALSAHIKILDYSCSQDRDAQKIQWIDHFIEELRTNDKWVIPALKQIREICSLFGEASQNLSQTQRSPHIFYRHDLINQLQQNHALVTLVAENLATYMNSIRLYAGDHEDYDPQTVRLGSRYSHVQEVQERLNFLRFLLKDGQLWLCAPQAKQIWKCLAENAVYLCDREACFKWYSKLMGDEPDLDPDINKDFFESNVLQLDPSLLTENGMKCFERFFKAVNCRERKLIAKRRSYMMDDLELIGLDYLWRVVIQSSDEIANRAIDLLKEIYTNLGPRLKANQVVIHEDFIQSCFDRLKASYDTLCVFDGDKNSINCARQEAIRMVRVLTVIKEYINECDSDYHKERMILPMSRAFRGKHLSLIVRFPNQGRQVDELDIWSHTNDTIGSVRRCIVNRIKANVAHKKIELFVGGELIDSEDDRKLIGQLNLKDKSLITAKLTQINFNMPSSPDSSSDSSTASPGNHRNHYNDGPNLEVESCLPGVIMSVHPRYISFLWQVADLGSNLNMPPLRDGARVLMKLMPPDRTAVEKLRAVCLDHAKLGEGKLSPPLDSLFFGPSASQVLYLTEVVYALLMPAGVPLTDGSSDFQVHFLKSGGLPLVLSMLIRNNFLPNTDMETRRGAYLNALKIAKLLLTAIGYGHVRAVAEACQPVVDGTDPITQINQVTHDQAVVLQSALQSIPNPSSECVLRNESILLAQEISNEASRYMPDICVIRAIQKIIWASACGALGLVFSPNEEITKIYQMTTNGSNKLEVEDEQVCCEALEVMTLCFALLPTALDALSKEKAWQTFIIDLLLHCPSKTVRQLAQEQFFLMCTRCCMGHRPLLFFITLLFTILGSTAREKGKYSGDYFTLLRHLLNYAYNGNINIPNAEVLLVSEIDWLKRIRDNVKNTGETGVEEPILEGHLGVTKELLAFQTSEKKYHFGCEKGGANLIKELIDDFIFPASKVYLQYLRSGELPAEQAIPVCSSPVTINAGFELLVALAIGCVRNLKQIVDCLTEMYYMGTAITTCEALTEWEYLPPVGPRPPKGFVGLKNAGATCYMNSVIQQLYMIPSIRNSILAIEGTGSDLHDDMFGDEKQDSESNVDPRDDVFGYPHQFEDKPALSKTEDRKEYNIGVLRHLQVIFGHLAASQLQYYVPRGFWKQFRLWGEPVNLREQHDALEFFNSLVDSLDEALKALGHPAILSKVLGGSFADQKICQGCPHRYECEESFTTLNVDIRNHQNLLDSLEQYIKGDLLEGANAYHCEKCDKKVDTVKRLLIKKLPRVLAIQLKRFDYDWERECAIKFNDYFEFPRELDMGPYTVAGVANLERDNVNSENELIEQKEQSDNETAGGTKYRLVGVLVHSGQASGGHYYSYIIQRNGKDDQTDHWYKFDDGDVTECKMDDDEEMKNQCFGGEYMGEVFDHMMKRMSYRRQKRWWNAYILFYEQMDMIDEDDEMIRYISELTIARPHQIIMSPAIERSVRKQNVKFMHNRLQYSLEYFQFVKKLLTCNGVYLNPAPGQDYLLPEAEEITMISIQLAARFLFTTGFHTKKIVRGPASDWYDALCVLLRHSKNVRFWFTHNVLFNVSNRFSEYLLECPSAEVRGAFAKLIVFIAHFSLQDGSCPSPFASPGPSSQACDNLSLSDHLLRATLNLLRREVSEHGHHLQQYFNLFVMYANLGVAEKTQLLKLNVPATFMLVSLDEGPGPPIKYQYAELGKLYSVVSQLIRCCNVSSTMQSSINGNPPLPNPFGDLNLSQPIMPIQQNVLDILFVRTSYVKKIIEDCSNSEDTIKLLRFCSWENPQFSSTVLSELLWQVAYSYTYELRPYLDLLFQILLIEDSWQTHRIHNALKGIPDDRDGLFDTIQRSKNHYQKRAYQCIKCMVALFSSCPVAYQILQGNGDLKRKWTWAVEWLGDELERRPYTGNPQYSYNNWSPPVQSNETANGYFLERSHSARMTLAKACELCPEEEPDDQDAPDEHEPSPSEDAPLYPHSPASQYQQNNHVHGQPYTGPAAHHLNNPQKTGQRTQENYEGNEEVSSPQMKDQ
Summary of the method: as §1

[4] = target: UniProt P51784
UniProt P51784, sequence (P51784 whole entry): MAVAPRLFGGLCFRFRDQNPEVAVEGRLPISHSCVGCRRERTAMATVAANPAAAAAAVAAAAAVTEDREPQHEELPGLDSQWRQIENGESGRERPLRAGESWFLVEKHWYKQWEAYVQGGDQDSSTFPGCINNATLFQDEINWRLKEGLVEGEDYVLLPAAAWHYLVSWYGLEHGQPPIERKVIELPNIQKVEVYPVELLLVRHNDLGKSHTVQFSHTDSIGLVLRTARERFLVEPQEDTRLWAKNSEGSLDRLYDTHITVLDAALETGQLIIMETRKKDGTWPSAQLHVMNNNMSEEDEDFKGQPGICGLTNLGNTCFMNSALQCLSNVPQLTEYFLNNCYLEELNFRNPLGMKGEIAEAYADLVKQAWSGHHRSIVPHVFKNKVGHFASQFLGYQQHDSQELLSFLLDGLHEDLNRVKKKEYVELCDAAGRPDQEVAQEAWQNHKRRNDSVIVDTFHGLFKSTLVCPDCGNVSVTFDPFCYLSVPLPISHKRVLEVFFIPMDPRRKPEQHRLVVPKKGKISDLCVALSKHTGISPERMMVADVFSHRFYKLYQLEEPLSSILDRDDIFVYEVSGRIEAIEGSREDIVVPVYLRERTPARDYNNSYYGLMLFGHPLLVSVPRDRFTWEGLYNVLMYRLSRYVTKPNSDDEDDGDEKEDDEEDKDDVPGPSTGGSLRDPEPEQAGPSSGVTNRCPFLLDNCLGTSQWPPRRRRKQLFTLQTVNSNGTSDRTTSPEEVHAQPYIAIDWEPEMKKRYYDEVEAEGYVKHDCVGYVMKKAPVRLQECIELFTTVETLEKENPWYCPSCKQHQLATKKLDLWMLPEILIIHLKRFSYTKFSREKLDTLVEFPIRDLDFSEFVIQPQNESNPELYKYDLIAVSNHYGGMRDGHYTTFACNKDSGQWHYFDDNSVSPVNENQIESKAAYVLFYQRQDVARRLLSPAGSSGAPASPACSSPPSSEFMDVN
Summary of the method: as §1

[5] = target: T1, UniProt Q5T2D3
T1 sequence (whole entry): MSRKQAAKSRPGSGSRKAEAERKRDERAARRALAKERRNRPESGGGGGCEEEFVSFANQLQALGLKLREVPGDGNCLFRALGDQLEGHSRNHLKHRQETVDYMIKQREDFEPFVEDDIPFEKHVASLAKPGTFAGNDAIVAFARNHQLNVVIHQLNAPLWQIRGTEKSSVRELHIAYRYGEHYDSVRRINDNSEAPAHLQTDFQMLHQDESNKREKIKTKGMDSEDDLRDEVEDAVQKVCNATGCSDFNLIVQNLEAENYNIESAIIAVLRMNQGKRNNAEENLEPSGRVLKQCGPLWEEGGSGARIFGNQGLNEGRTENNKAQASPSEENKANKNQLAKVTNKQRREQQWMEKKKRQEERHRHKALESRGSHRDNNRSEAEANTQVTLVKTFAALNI
Summary of the method: as §1

[6] = target: T2, UniProt Q8TE49
T2 sequence (whole entry): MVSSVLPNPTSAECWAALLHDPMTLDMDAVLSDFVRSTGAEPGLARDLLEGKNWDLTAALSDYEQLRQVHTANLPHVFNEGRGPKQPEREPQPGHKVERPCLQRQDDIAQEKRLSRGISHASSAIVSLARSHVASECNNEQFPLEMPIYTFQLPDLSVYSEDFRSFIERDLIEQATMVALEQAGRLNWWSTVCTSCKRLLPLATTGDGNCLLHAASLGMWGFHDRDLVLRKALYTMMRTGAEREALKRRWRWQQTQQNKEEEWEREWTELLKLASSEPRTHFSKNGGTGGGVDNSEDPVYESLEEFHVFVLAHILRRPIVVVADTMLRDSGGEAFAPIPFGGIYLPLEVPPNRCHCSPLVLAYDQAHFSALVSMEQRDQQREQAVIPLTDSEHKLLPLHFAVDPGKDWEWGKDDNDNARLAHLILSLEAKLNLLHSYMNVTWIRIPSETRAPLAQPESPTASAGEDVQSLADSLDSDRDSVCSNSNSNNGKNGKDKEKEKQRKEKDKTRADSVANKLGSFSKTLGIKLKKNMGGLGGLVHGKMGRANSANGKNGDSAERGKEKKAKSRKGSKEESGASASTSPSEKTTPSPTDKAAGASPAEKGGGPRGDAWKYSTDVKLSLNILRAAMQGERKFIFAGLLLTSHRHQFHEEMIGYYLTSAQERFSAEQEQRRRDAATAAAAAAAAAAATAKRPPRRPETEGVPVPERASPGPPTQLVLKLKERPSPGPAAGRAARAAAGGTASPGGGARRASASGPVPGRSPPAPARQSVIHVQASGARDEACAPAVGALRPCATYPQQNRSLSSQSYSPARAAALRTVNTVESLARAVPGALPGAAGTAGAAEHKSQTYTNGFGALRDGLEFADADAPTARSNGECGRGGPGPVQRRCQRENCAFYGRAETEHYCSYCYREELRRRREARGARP
Summary of the method: as §1

[7] = target: T3, UniProt Q9P2H5
T3 sequence (whole entry): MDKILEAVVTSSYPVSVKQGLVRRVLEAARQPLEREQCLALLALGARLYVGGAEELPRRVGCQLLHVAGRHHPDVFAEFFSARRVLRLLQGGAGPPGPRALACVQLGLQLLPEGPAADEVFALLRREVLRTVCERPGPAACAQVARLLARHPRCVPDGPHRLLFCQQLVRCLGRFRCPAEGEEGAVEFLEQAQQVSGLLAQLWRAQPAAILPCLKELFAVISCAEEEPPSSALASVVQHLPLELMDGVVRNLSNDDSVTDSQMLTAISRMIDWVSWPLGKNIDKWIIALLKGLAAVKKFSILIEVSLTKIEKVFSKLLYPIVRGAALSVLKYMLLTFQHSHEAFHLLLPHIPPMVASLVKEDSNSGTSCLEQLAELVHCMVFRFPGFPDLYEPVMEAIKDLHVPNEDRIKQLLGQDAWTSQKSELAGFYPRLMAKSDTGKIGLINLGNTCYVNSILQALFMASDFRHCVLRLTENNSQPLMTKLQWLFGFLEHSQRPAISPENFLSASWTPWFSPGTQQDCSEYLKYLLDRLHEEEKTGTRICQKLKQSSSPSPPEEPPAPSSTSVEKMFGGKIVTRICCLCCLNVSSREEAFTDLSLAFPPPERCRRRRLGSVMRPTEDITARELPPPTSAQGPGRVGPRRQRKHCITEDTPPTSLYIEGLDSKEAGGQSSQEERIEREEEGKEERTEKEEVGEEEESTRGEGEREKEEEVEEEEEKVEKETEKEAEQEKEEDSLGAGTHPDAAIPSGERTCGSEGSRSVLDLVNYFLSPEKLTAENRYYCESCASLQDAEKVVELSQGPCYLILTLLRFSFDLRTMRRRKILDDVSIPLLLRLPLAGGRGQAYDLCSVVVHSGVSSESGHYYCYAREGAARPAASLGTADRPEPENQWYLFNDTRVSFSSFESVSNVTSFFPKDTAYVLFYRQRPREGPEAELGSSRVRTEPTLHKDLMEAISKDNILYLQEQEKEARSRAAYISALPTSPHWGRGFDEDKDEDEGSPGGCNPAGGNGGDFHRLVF
Summary of the method: as §1

[8] = target: T4, UniProt Q9UGI0
T4 sequence (whole entry): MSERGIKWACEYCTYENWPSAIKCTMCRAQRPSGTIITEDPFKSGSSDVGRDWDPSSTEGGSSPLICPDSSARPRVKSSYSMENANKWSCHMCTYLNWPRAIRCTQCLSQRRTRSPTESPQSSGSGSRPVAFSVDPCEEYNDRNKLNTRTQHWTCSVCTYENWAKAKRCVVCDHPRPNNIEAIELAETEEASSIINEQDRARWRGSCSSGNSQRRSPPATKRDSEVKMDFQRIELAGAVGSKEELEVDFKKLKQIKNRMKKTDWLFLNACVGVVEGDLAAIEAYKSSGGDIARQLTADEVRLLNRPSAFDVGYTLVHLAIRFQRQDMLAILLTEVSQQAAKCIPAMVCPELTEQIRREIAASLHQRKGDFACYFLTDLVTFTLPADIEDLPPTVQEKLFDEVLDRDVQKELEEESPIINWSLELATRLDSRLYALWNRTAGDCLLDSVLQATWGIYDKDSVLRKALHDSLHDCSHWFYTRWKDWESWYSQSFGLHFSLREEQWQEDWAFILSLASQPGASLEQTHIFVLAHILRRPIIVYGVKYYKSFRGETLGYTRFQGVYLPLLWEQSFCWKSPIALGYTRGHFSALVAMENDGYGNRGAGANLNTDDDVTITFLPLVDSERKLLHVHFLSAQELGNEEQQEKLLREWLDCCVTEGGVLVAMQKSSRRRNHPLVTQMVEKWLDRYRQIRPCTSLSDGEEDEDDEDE
Summary of the method: as §1

[9] = target: T5, YOD1 (UniProt Q5VVQ6)
T5 sequence (whole entry): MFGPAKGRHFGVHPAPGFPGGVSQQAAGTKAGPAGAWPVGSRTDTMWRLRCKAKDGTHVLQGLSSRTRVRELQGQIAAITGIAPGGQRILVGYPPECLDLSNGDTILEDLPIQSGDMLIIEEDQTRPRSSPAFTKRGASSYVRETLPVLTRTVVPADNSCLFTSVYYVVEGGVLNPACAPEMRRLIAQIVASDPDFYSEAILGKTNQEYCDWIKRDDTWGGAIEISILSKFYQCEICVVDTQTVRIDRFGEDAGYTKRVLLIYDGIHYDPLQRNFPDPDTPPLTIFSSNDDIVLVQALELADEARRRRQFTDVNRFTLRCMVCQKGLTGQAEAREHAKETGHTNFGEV
Summary of the method: as §1

Measured: log2 ratio of Biotin-Ahx-Ub-VS probe labelling

CC(NC(=O)CCl)c1cnn(C2CC2)c1 (centres undefined)
inactive: [1] -0.227 | [2] -0.0263 | [3] -0.607 | [4] -0.127 | [5] -0.192 | [6] -0.779 | [7] -0.0606 | [8] -0.311 | [9] -0.732
